Measurements from PubChem BioAssay.
Activity calls are given as the source filed them.

Tests used:
[1] = binders of probe aFSTL3 on microarray, primary screen, stem cell growth factor project, biochemical, small-molecule microarray, fluorescence 635/667 (AID 1064); conditions: higher = more signal;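 note: measures binding of the biotinylated anti-FSTL3 antibody to printed compounds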
[2] = binders from COS7 lysate, DM2A8 probe, primary screen, torsin A project, cell lysate, small-molecule microarray, fluorescence 635/667 (AID 1065); conditions: higher = more signal, COS7 lysate expressing mutant human TOR1A
[3] = binders of probe aFGF2 on microarray, primary screen, stem cell growth factor project, biochemical, small-molecule microarray, fluorescence 635/667 (AID 1067); conditions: higher = more signal;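 note: measures binding of biotinylated aFGF2 protein to printed compounds on slides; z-score merges feature fluorescence and signal-to-noise across triplicate slides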
[4] = binders of probe aFGF10 on microarray, primary screen, stem cell growth factor project, biochemical, small-molecule microarray, fluorescence 635/667 (AID 1071); conditions: higher = more signal;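 note: score merges 667 nm spot intensity and signal to noise from triplicate slides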
[5] = target: Neurogenic locus notch homolog protein 2 (Homo sapiens) (UniProt Q04721); test: Notch2 binders on small-molecule microarrays, primary screen, biochemical, small-molecule microarray, 635 nm fluorescence, stem cell growth factors (AID 1073); conditions: Notch2 binding, higher = more signal
[6] = target: Pro-neuregulin-1, membrane-bound isoform (Homo sapiens) (UniProt Q02297); test: NRG1 binders on small-molecule microarrays, primary screen, psychiatric disease protein project, biochemical, small-molecule microarray, fluorescence 635/667 (AID 1075); conditions: NRG1 binding, 635 nm fluorescence, higher = more signal;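 note: score combines 667 nm spot fluorescence with signal to noise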
[7] = system: Neuregulin-1 EGF-like domain; test: binders of neuregulin-1 EGF-like domain, primary screen, biochemical, small-molecule microarray, 635 nm fluorescence (AID 1081); conditions: small-molecule microarray binding, higher = more signal;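 note: binding of the protein to compounds printed on small-molecule microarray slides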
[8] = FRG1 promoter luciferase signal modulators, primary screen, FRG1 inhibition for FSHD, cell-based, C2C12 myotubes, firefly/Renilla luciferase, luminescence (AID 1084); conditions: higher = more signal, called active from +8 up or from −8 down
[9] = binders of probe aFST on microarray, primary screen, stem cell growth factor project, biochemical, small-molecule microarray, fluorescence 635/667 (AID 1086); conditions: higher = more signal;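 note: score merges 667 nm fluorescence with signal-to-noise of each printed compound spot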
[10] = binders of probe aHhip on microarray, primary screen, stem cell growth factor project, biochemical, small-molecule microarray, fluorescence 635/667 (AID 1087); conditions: higher = more signal;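 note: score merges spot fluorescence at 667nm with spot signal to noise ratio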
[11] = system: PRMT1 (protein arginine N-methyltransferase 1); test: PRMT1 binders on small-molecule microarrays, primary screen, biochemical, small-molecule microarray, 635 nm fluorescence (AID 1088); conditions: small-molecule microarray binding, higher = more signal;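 note: binding of Prmt1 protein to compounds spotted on small-molecule microarray slides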
[12] = yeast growth modulation, basal conditions, primary screen, YJM789 clinical isolate, OD600, 24 h (AID 1089);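 note: growth of clinical yeast isolate S. cerevisiae YJM 789 seeded 1000 cells per well; test concentration not given here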; conditions: S. cerevisiae YJM789 growth, higher = more signal, called active from +8 up or from −8 down
[13] = fission yeast growth modulation, primary screen, strain 972, OD600, 24 h, no modulator (AID 1090);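 note: basal condition with compound alone and no growth modifier present; test concentration not given here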; conditions: S. pombe 972 growth, higher = more signal, called active from +8 up or from −8 down
[14] = S. cerevisiae growth modulation with rapamycin, primary screen, strain BY4716, OD600, 96 h (AID 1091); conditions: higher = more signal, called active from +8 up or from −8 down; note: test concentration not given here
[15] = target: Torsin-1A-interacting protein 2 (Homo sapiens) (UniProt Q8NFQ8); test: LULL1 binders on small-molecule microarray, primary screen, cell lysate, human LULL1 lysate, 635/667 nm fluorescence (AID 1092); conditions: hLULL1 lysate binding, 635 nm fluorescence, higher = more signal;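 note: probe is lysate of COS7 cells overexpressing human LULL1; score merges per-feature 667 nm fluorescence with signal-to-noise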
[16] = E. coli growth modulation, two-sided OD650, primary screen, E. coli filamentation project, strain DRC41, 24 h (AID 1093); conditions: OD650, 24 h, higher = more signal, called active from +8 up or from −8 down;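 note: MC1000 strain lacking acrAB efflux and sulA so SOS filamentation is blocked; test concentration not given here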
[17] = small-molecule microarray binders of probe aLefty2, primary screen, biochemical, biotinylated probe, 635/667 nm fluorescence (AID 1094); conditions: higher = more signal;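 note: score merges spot fluorescence near 667 nm with spot signal-to-noise ratio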
[18] = system: Noggin (protein binding on small-molecule microarray); test: Noggin binders on small-molecule microarray, primary screen, biochemical, 635/667 nm fluorescence (AID 1095); conditions: 635 nm fluorescence, higher = more signal;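 note: score merges 667 nm feature fluorescence with signal to noise over triplicate slides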
[19] = target: Neurogenic locus notch homolog protein 3 (Homo sapiens) (UniProt Q9UM47); test: NOTCH3 binders on small-molecule microarray, primary screen, biochemical, 635/667 nm fluorescence (AID 1096); conditions: NOTCH3 binding, 635 nm fluorescence, higher = more signal
[20] = small-molecule microarray binders of probe aEGFR, primary screen, biochemical, biotinylated probe, 635/667 nm fluorescence (AID 1097); conditions: higher = more signal;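 note: probe is a biotinylated anti-EGFR antibody binding compounds printed on slides; score combines fluorescence near 667 nm and signal to noise of each spot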

Torsin-1A-interacting protein 2 (Homo sapiens), sequence (Q8NFQ8 whole entry, looked up): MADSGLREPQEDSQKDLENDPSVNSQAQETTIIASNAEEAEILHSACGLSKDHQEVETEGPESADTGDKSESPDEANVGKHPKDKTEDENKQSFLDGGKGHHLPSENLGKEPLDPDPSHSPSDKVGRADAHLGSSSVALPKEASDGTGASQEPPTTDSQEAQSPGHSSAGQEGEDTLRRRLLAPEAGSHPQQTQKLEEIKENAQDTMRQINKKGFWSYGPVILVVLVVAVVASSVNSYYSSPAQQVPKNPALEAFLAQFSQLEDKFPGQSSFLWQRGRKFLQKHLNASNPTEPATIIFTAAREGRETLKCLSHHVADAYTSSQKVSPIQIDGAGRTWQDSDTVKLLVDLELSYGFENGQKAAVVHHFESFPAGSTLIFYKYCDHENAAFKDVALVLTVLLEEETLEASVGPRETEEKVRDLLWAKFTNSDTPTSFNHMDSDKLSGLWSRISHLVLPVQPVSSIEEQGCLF
Neurogenic locus notch homolog protein 3 (Homo sapiens), sequence (Q9UM47 whole entry, looked up): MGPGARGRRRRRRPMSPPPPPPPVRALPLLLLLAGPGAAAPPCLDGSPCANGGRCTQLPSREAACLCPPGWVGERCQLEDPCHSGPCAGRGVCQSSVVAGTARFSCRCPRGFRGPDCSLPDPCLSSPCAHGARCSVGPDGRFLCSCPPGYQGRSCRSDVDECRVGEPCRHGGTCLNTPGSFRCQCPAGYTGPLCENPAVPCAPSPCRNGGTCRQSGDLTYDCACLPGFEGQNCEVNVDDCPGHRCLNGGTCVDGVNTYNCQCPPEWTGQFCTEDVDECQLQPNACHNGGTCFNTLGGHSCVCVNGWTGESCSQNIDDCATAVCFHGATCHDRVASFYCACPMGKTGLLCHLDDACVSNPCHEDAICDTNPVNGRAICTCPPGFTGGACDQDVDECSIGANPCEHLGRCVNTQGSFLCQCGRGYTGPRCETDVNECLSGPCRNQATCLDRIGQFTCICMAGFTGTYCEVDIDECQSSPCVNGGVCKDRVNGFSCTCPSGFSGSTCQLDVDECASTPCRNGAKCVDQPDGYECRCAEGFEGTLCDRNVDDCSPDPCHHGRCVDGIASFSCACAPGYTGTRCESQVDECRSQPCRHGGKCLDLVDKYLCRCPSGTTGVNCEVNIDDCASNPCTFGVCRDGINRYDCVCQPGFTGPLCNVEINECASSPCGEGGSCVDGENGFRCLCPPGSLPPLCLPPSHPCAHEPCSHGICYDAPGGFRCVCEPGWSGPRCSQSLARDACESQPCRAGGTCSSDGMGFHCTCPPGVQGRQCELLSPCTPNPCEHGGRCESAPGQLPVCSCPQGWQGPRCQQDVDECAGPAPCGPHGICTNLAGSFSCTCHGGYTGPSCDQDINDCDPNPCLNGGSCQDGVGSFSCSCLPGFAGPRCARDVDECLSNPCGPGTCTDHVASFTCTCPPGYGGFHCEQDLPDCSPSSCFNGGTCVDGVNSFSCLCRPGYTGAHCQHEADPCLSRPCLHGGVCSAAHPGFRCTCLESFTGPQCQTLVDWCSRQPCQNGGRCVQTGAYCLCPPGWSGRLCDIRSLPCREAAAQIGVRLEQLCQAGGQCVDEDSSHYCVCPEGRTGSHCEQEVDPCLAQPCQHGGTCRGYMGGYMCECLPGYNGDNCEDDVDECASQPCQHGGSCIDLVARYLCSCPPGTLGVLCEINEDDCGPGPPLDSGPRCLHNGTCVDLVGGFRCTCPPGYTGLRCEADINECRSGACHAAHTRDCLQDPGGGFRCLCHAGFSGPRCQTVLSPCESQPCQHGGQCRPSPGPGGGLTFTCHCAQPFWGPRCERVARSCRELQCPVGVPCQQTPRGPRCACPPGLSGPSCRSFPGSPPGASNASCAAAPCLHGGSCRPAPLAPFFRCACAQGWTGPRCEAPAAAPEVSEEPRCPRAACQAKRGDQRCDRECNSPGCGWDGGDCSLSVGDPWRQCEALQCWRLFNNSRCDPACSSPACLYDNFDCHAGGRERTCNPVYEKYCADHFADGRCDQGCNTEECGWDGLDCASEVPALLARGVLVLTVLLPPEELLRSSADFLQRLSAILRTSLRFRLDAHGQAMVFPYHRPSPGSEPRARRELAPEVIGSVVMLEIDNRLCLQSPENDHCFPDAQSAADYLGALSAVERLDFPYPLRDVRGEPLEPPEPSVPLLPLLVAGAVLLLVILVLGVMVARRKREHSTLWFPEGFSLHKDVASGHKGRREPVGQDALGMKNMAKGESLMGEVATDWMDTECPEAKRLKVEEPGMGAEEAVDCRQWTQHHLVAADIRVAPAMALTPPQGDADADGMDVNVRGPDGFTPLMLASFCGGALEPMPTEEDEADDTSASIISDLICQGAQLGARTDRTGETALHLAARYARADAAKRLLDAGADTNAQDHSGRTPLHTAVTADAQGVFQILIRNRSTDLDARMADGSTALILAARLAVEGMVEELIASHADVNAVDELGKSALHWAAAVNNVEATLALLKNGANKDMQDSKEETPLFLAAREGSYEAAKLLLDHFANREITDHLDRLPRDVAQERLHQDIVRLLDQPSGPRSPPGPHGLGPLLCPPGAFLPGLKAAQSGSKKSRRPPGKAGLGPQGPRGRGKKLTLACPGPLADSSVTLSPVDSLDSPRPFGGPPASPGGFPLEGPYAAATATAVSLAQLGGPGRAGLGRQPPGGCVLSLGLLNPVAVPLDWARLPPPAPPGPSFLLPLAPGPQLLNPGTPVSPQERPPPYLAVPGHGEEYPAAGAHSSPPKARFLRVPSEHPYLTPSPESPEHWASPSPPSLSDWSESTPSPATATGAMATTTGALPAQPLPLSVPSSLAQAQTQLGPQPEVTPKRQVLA
Pro-neuregulin-1, membrane-bound isoform (Homo sapiens), sequence (Q02297 whole entry, looked up, the tested form may be a part, canonical isoform): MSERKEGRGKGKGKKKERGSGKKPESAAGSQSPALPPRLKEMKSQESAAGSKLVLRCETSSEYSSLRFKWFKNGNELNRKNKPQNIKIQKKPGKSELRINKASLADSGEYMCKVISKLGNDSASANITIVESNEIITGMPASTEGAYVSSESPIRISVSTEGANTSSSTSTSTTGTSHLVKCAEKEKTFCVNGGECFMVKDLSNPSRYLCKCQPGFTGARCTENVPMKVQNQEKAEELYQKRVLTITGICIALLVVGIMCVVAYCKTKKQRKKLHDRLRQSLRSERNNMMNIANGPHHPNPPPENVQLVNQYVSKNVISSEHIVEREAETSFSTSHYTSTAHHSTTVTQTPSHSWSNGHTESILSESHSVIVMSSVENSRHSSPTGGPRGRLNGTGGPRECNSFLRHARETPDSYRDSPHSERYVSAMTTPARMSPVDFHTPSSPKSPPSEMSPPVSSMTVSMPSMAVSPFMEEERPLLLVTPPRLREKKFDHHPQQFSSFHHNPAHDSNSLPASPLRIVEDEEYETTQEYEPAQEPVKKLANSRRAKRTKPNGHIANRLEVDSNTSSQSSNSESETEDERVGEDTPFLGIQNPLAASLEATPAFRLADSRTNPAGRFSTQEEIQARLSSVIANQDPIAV

| Structure (SMILES) | composite z-score [1] | composite z-score [2] | composite z-score [3] | composite z-score [4] | composite z-score [5] | composite z-score [6] | composite z-score [7] | z-score [8] | composite z-score [9] | composite z-score [10] | composite z-score [11] | z-score [12] | z-score [13] | z-score [14] | composite z-score [15] | z-score [16] | composite z-score [17] | composite z-score [18] | composite z-score [19] | composite z-score [20] |
| --- | --- | --- | --- | --- | --- | --- | --- | --- | --- | --- | --- | --- | --- | --- | --- | --- | --- | --- | --- | --- |
| Cc1ccc(S[C@]2(C(=O)NC(C)C)CC(=O)N(Cc3ccccc3Cl)[C@@H]2c2ccc(CO)cc2I)cc1 | 0.319 | -0.756 | -0.223 | -0.719 | -1.31 | 1.85 | 1.02 | -1.42 (inactive) | -0.377 | -0.0994 | 1.14 | -1.59 (inactive) | -1.98 (inactive) | 0.239 (inactive) | 1.81 | 0.0987 (inactive) | 0.0282 | -0.28 | -0.317 | -0.287 |
| COc1cc2c(cc1OC)CN(C(=O)[C@@H]1[C@H]3C(=O)O[C@H](c4ccccc4)[C@H](c4ccccc4)N3[C@H](c3ccc(O)cc3)[C@@]13C(=O)Nc1ccc(C#CC4(O)CCCCCC4)cc13)CC2 | -1.38 | 0.75 | -0.0197 | 0.763 | 1.18 | 1.73 | 1.35 | 0.651 (inactive) | 0.0629 | -0.274 | 1.55 | 0.739 (inactive) | -0.0727 (inactive) | 0.257 (inactive) | 3.46 | 0.395 (inactive) | -0.232 | 1.59 | 1.08 | 0.0685 |
| Cc1ccc(S[C@]2(C(=O)NCC(C)C)CC(=O)N(Cc3cc(C(F)(F)F)cc(C(F)(F)F)c3)[C@@H]2c2ccc(CO)cc2I)cc1 | 1.61 | -0.367 | -0.113 | -0.637 | -1.1 | 1.13 | 0.102 | -0.286 (inactive) | 0.0584 | -0.216 | 0.714 | -1.79 (inactive) | -1.94 (inactive) | 0.651 (inactive) | 0.736 | -0.161 (inactive) | 0.31 | -2.5 | -0.332 | -0.0824 |
| [N-]=[N+]=NCc1ccccc1[C@@H]1OC(c2ccc(OCCCO)cc2)=N[C@]1(CCS(=O)(=O)c1ccccc1)C(=O)NCc1ccccc1 | 0.985 | 1.05 | 0.289 | 0.76 | 1.5 | 1.74 | 1.32 | -2.83 (inactive) | 1.89 | 0.683 | 1.55 | 0.182 (inactive) | 1.18 (inactive) | 3.49 (inactive) | 3.25 | -0.382 (inactive) | 0.468 | 1.81 | 1.09 | 0.198 |
| CC(C)C[C@H]1NC(=O)[C@@]23C(=O)N[C@@H](Cc4ccccc4)C2[C@H](C)[C@@]2(C)O[C@H]2C3/C=C/C/C=C\CNC(=O)[C@H](Cc2ccccc2)NC1=O (stereo not given in full) | -0.404 | 0.443 | -0.0973 | 0.307 | 0.349 | 1.04 | 0.976 | 0.688 (inactive) | 0.146 | -0.0994 | 1.14 | 0.871 (inactive) | -0.388 (inactive) | -0.332 (inactive) | 1.13 | 0.11 (inactive) | -0.157 | 1.39 | 0.937 | -0.156 |
| CCOC1=C2C(CN(S(=O)(=O)c3ccc(C)cc3)C2c2ccc(C)cc2)C2C(=O)N(c3ccccc3)C(=O)C2C1 (stereo not given) | -0.208 | -0.155 | -0.0074 | 0.347 | 1.25 | 0.752 | 1.03 | -0.62 (inactive) | 0.585 | -0.0618 | 0.952 | 0.218 (inactive) | 1.86 (inactive) | 0.852 (inactive) | 1.96 | 0.0696 (inactive) | -0.0515 | 0.257 | 0.875 | 0.0414 |
| COc1ccc(C(O)C2C=CC3C(=O)NC(=O)C3N2Nc2ccccn2)cc1 (stereo not given) | -0.0118 | -0.765 | 0.0143 | 0.585 | 0.891 | 0.843 | 0.844 | 1 (inactive) | 0.357 | -0.159 | 0.425 | 0.181 (inactive) | 0.312 (inactive) | 0.359 (inactive) | 0.665 | -0.434 (inactive) | 0.251 | 0.195 | 0.49 | 0.164 |
| O=C1NCC(=O)N2[C@@H]1C[C@@H](C(=O)O)[C@H]2c1cccc(OCCO)c1 | 3.93 | 2.65 | 1.02 | 0.935 | 1.82 | 2.97 | 1.53 | 3.17 (inactive) | 3.63 | 3.89 | 1.54 | -0.215 (inactive) | -14.2 (active) | 0.273 (inactive) | 4.93 | 0.0664 (inactive) | 1.81 | 2.31 | 1.03 | 1.41 |
| COc1cc2c(cc1O)C=[N+](Cc1cccc(OC(F)(F)F)c1)CC2 | -0.193 | 0.137 | -0.106 | -0.0214 | 0.457 | 0.529 | 0.544 | -0.886 (inactive) | -0.0596 | -0.374 | 0.224 | -1.65 (inactive) | -3.24 (inactive) | -1.98 (inactive) | 0.319 | -1.31 (inactive) | -0.103 | -0.0304 | -0.0987 | -0.171 |
